Results as given in PubChem BioAssay (NCI).
The panel holds about 79,000 compounds, 15% with a hit somewhere; the sample as a whole holds those more often. Values without a mark were called inactive. Active and inactive are the calls of the source. Rule as the data show it: active = growth inhibition above about 70%; inactive = the rest.

Columns and labels:
[1] = NCI Yeast Anticancer Drug Screen. Data for the rad50 strain (AID 155);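 also: 0% = growth of vehicle-only cultures of the same strain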; settings: S. cerevisiae rad50 strain growth inhibition, hits give high values
Procedure, shortened: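 Cells are treated with compound, grown, and their growth is then scored against vehicle-only cultures of the same repair-deficient yeast strain.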

[2] = NCI Yeast Anticancer Drug Screen. Data for the mec2-1 strain (AID 157); settings: S. cerevisiae mec2-1 strain, hits give high values
Procedure, shortened: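 Compounds were applied to mec2-1 yeast cells. Their growth was then compared with that of vehicle-treated cultures to give growth inhibition.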

[3] = NCI Yeast Anticancer Drug Screen. Data for the sgs1 mgt1 strain (AID 161);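 also: 0% = growth of cultures given vehicle only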; settings: S. cerevisiae sgs1 mgt1 strain, hits give high values
Procedure, shortened: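 Compounds are added to genetically altered yeast, and growth is compared with cultures given vehicle alone to give percent inhibition.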

[4] = NCI Yeast Anticancer Drug Screen. Data for the cln2 rad14 strain (AID 165);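 also: 0% = growth equal to vehicle treated cultures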; settings: S. cerevisiae cln2 rad14 strain, hits give high values
Procedure, shortened: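 Strain: cln2 rad14 yeast, altered in cell cycle control and DNA damage repair. Read-out: growth inhibition vs vehicle.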

[5] = NCI Yeast Anticancer Drug Screen. Data for the bub3 strain (AID 167); settings: S. cerevisiae bub3 mutant strain, hits give high values
Procedure, shortened: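 Part of a panel of yeast mutants defective in DNA damage repair or cell cycle regulation. Each strain is grown with compound, and inhibition is calculated relative to solvent-treated cultures.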

[6] = NCI Yeast Anticancer Drug Screen. Data for the mlh1 rad18 strain (AID 175); settings: S. cerevisiae mlh1 rad18 strain growth inhibition, hits give high values
Procedure, shortened: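 A repair-deficient yeast strain is exposed to test compound, and growth is scored relative to vehicle-treated controls.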

[7] = at 5.0 µM (retest, dose inferred, filed as 0.5)
[8] = at 50.0 µM (retest, dose inferred, filed as 5.0)

Structure (SMILES)	growth inhibition [1, 7]	growth inhibition [1, 8]	growth inhibition ([1]; at 50.0 µM)	growth inhibition [2, 7]	growth inhibition [2, 8]	growth inhibition ([2]; at 50.0 µM)	growth inhibition [3, 7]	growth inhibition [3, 8]	growth inhibition ([3]; at 50.0 µM)	growth inhibition [4, 7]	growth inhibition [4, 8]	growth inhibition ([4]; at 50.0 µM)	growth inhibition [5, 7]	growth inhibition [5, 8]	growth inhibition ([5]; at 50.0 µM)	growth inhibition [6, 7]	growth inhibition [6, 8]	growth inhibition ([6]; at 50.0 µM)
OCC(O)C(O)C(/C=N/Nc1ccccc1)=N/Nc1ccccc1 (configuration not stated)	11%	45%	44%	7%	32%	13.7%	10%	57%	47.4%	51%	38%	13.4%	6%	-65%	-5.35%	2%	61%	60.4%
Nc1ccc(-c2ccc(Cl)cc2)cc1	0%	96% (active)	96.7% (active)	-2%	61%	78.7% (active)	-1%	78% (active)	94.5% (active)	-6%	93% (active)	92.2% (active)	4%	61%	96.9% (active)	-1%	95% (active)	93.3% (active)
O=C1C=CC(=O)N1c1ccccc1[N+](=O)[O-]	98% (active)	99% (active)	99.5% (active)	99% (active)	100% (active)	99.5% (active)	98% (active)	99% (active)	99.4% (active)	90% (active)	99% (active)	99.6% (active)	97% (active)	100% (active)	99.5% (active)	98% (active)	100% (active)	99.5% (active)
C[N+]1(C)CCN(CCCN2c3ccccc3Sc3ccccc32)CC1	0%	54%	42.1%	8%	22%	14.3%	-222%	66%	66.9%	4%	15%	25.7%	5%	26%	10.9%	-5%	76% (active)	56.9%
CCOC(=O)/C=C\c1c(Cl)n(-c2ccccc2)c(=O)n(-c2ccccc2)c1=O	31%	98% (active)	87.7% (active)	24%	99% (active)	90.5% (active)	23%	99% (active)	89.8% (active)	26%	99% (active)	90.3% (active)	31%	99% (active)	85.6% (active)	27%	98% (active)	92.3% (active)
COC(=O)c1cccc2c3ccccc3c3ccccc3c12	6%	98% (active)	97.1% (active)	15%	98% (active)	99.5% (active)	8%	99% (active)	99.2% (active)	6%	97% (active)	99.5% (active)	12%	97% (active)	97.8% (active)	9%	99% (active)	99.2% (active)
CC1=C(C(=O)Nc2cccc(C(F)(F)F)c2)C(c2ccccc2F)C(C(=O)Nc2cccc(C(F)(F)F)c2)=C(C)N1	46%	46%	78.4% (active)	46%	46%	78.9% (active)	29%	29%	85.9% (active)	21%	21%	85.7% (active)	37%	37%	85.2% (active)	47%	47%	80.4% (active)
CCOCCOC(=O)C(C)O (configuration not stated)	9%	-1%	9.25%	-1%	-3%	27.1%	-2%	3%	-3.1%	5%	2%	45.3%	6%	14%	9.25%	7%	-2%	-7.1%
CCOC(C)(OCC)C(N)c1ccccc1 (configuration not stated)	-15%	-12%	14.3%	10%	-17%	19.4%	6%	9%	-0.2%	-1%	5%	-5.65%	6%	9%	-6.9%	2%	9%	1.05%
C[n+]1c(/C=C/c2cccc([N+](=O)[O-])c2)sc2ccccc21	10%	97% (active)	97.6% (active)	15%	99% (active)	96.2% (active)	-1%	98% (active)	97.9% (active)	14%	97% (active)	98.8% (active)	7%	97% (active)	96% (active)	13%	98% (active)	99.2% (active)
CCCCOc1ccc(CN2CCOC2=O)cc1	3%	8%	38.6%	7%	12%	17.8%	4%	4%	10.6%	5%	9%	28.3%	7%	7%	6.3%	0%	3%	55.4%
CC(=O)N1C(C(=O)NNc2ccccc2)CSC1c1ccccc1 (configuration not stated)	71% (active)	90% (active)	38.1%	40%	84% (active)	64.6%	75% (active)	89% (active)	44.6%	42%	82% (active)	65%	57%	93% (active)	35.2%	83% (active)	96% (active)	56.1%
CC([NH-])C(=O)O.[Cu+2].[NH-]C(Cc1cnc[nH]1)C(=O)O (configuration not stated)	-8%	7%	98.9% (active)	-4%	0%	99.3% (active)	-3%	1%	98.7% (active)	4%	12%	96% (active)	-5%	-1%	99% (active)	-7%	2%	98.7% (active)
c1cc(SSc2ccncc2)ccn1	47%	100% (active)	51.1%	50%	100% (active)	85.5% (active)	55%	100% (active)	56.8%	34%	97% (active)	42%	45%	69%	92.6% (active)	65%	100% (active)	82.1% (active)
COC(=O)C1=C(/C=C/C(C)=O)NC(C)=C(C(=O)OC(C)C)C1c1ccccc1Cl (configuration not stated)	40%	95% (active)	49.3%	34%	97% (active)	62.5%	37%	96% (active)	24.5%	65%	95% (active)	33.5%	40%	97% (active)	41.2%	34%	95% (active)	51.4%
ONC1=Nc2ccccc2OCc2cc(Br)c(Br)cc2COc2ccccc2N=C1NO	22%	96% (active)	88% (active)	19%	98% (active)	91.1% (active)	18%	89% (active)	91.5% (active)	-1%	81% (active)	89.4% (active)	13%	91% (active)	90.9% (active)	31%	97% (active)	87.9% (active)
BrCc1ccccc1C[P+](c1ccccc1)(c1ccccc1)c1ccccc1	55%	98% (active)	89.5% (active)	52%	99% (active)	90.7% (active)	54%	99% (active)	85.5% (active)	25%	97% (active)	82.3% (active)	47%	98% (active)	89.7% (active)	69%	98% (active)	88.2% (active)
O=C(Nc1cc(Cl)cc(Cl)c1)C(F)(F)F	27%	98% (active)	83.9% (active)	34%	100% (active)	87.5% (active)	37%	99% (active)	96.4% (active)	9%	99% (active)	92.4% (active)	96% (active)	99% (active)	85% (active)	59%	99% (active)	97.4% (active)
Nc1ccc2c(c1)CCc1ccccc1-2	1%	40%	83.3% (active)	-27%	10%	43.6%	2%	52%	89.8% (active)	-5%	8%	50.4%	-7%	65%	81.5% (active)	2%	45%	86.5% (active)
